Results on 13 compounds are retold here after PubChem BioAssay (NCI).

Molecules are shown by their SMILES. About 83,000 compounds went through this panel and 20% of them were active in at least one assay; those are over-represented in the sample as a whole.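 In brief: 96-well plates, 48 h treatment, single concentration, percent growth endpoint.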 Unmarked numbers belong to inactive results. The source made the active and inactive calls. How the source made its calls: active means growth percent below 10; inactive means the rest.

Holding throughout (test): NCI-60 one-dose screen, 48 h (100 = growth as untreated, 0 = no growth, -100 = all killed)
Details in all cases: 10 µM unless noted

The subject of experiment [1] is NCI-H23 lung.
The test system of experiment [2] is NCI-H226 lung.
Experiment [3] has as its system NCI-H322M lung.
Experiment [4] deals with HOP-62 NSCLC.
The test system of experiment [5] is NCI-H460 lung.
In experiment [6] the test system is HOP-92 NSCLC.
In experiment [7] the test system is NCI-H522 lung.
In experiment [8] the test system is A549/ATCC NSCLC.
Experiment [9] concerns 786-0 renal.
Experiment [10] deals with COLO 205 colon.

`C[C@@H]1CC[C@@H]2[C@@H]1[C@H](OC(=O)/C=C/c1ccccc1)[C@]1(CCCOCCOCCOCCOC(=O)CCCC[C@@H]3SC[C@@H]4NC(=O)N[C@@H]43)C[C@@H](OC(=O)CO)[C@@]2(C)O1`: the growth in [1] was 102%; in experiment [2], 105%; in experiment [3], 92.6%; in experiment [4], 99.3%; in [5], 106%; in experiment [6], 108%. In addition, the growth in [7] was 85%; in [8], 97.7%; in experiment [9] it was 97.6%; in [10] it was 112%.
For the compound `CCn1c(Sc2nnc(NC(=O)CSC(=S)N3CCCCC3)s2)nc2c1c(=O)n(C)c(=O)n2C`, the growth is 91.3% in [1]; 86.6% in experiment [2]; 101% in [3]; 87.1% in experiment [4]; 101% in [5]; 81.1% in experiment [6]. For the same compound, the growth is 38.1% in experiment [7], 78.1% in [8] and 92.4% in experiment [9].
On to `c1ccc([P+](CCCc2n(Cc3ccc4ccccc4c3)c3ccccc3[n+]2Cc2ccc3ccccc3c2)(c2ccccc2)c2ccccc2)cc1`, for which the growth in experiment [1] was 44%; in experiment [2], 83.5%; in [3], 63.8%; in [4], 61.6%; in experiment [5], 34.8%; in experiment [6], 46.3%. In addition, the growth in experiment [7] was 60.2%; in [8] it was 80.2%; in [9], 70.8%; in experiment [10], 44.7%.
As to `Cc1nc(Nc2ccc(NC(=S)Nc3ccccc3)cc2)nc2nc(Nc3ccc(S(=O)(=O)O)cc3)[nH]c(=O)c12`, the growth was 95.8% in experiment [1]; 123% in [2]; 122% in experiment [3]; 105% in experiment [4]; 108% in [5]; 75.7% in experiment [6]. The growth in experiment [7] was 86.9%; in [8], 111%; in [9], 103%; in experiment [10], 113%.
In the case of `NS(=O)(=O)c1cnccc1-n1ccc(=O)c(S(N)(=O)=O)c1`, the growth is 91.4% in experiment [1]; 84.1% in experiment [2]; 94.2% in experiment [3]; 85.6% in experiment [4]; 109% in [5]; 80.9% in [6]. Further, the growth in [7] was 9.19% (active); in experiment [8] it was 33.9%; in experiment [9], 97.5%; in experiment [10] it was 94.4%.
With `COc1ccc(-c2cc(-c3ccc(Nc4nc(Nc5ccccc5)nc(Nc5ccc(Cl)cc5)n4)cc3)nc(N)c2C#N)cc1`, the growth is -6.72% (active) in [1]; -60.9% (active) in experiment [2]; 42.2% in [3]; -31.1% (active) in experiment [4]; 24.6% in [5]; -67.6% (active) in experiment [6]. In addition, the growth in experiment [7] was -3.64% (active); in experiment [8] it was 38.2%; in experiment [9], -81% (active); in experiment [10], 12.5%.
In the case of `Cn1cc(-c2ccc3nc(-c4ccc(CC(=O)Nc5cc(C(C)(C)C)no5)cc4)cnc3c2)cn1`, the growth was 41.8% [30 µM] in experiment [1]; 30.8% [30 µM] in experiment [2]; 26.7% [30 µM] in [3]; 61.3% [30 µM] in experiment [4]; 21.1% [30 µM] in experiment [5]; -3.39% [30 µM] (active) in experiment [6]. Also, the growth in [7] was 26.6% [30 µM]; in experiment [8], 33.9% [30 µM]; in experiment [9] it was 35.7% [30 µM]; in experiment [10], 61.6% [30 µM].
On to `Nc1c(-c2nc3ccc(Br)cc3c(=O)[nH]2)nnn1-c1ccccc1`, for which the growth is 82.6% in [1]; 107% in experiment [2]; 71.5% in [3]; 87% in experiment [4]; 43.5% in experiment [5]; 94.7% in [6]. The growth in [7] was 73.9%; in [8], 74.8%; in [9], 87.6%; in experiment [10], 102%.
Take `Nc1c(C(=O)Nc2ccccc2)sc2nc3c(cc12)CCCCCC3`: the growth in [1] was 22.5%; in experiment [2], 27%; in experiment [3] it was 29.2%; in experiment [4], 15.5%; in experiment [5], 4.61% (active); in experiment [6] it was 76.5%. The growth is -11.6% (active) in [7], 15% in experiment [8], 10.4% in experiment [9] and -17% (active) in experiment [10].
As to `COc1ccc(OC)c(/C=C2\COc3ccc(O)c(O)c3C2=O)c1`, the growth in experiment [1] was 48.9%; in [2] it was 85.2%; in experiment [3], 54.3%; in [4], 30.2%; in experiment [5] it was 4.53% (active); in [6], 56.7%. Also, the growth in experiment [7] was -33.4% (active); in [8], 48.1%; in [9], 22.4%; in experiment [10], 95.3%.
On to `O=C(O)c1ccccc1C(=O)Nc1ccc(Cl)cc1`, for which the growth in [1] is 99.3%; in experiment [2] it was 118%; in [3] it was 101%; in experiment [4], 107%; in experiment [5], 106%; in [6], 97.8%. Further, the growth in experiment [7] was 91%; in experiment [8], 85%; in experiment [9], 94%; in experiment [10], 107%.
For `COc1ccc(/C(C)=C(\c2ccc(Cl)cc2)c2ccc(OCCCN(C)C)cc2)cc1F`, the growth in experiment [1] was 78.1%; in experiment [2], 98%; in experiment [3] it was 67.6%; in experiment [4], 52.8%; in experiment [5], -3.98% (active); in experiment [6], 92%. The growth in experiment [7] was 77%; in experiment [8], 57.2%; in experiment [9], 62.2%; in experiment [10], 7.6% (active).
As for `COc1cc(C2CC(c3ccc(Nc4nc(Nc5ccc(F)cc5)nc(Nc5ccc(Cl)cc5)n4)cc3)=NN2C(C)=O)cc(OC)c1OC` (centres undefined), the growth in experiment [1] is 68.8%; in experiment [2], 67.9%; in experiment [3] it was 84.8%; in [4] it was 72.3%; in [5], 77.9%; in experiment [6], 51.8%. Besides, the growth is 73.8% in [7], 50.8% in [8], 87.2% in experiment [9] and 58% in experiment [10].
